The values below come from PubChem BioAssay (Tox21).

Molecules are shown by their SMILES. Unmarked numbers belong to inactive results. Inconclusive results are not listed. Calls of active or inactive are those of the source. Unless noted, calls come from the whole dose curve; as a rule, active = well fitted curve in the direction sought with a large enough effect in the repeat runs; inconclusive = weak or mixed curves; inactive = no such curve, though single readings can be large; an effect the other way counts as inactive or inconclusive.

Assay [1] is described as follows: qHTS assay to identify small molecule agonists of the constitutive androstane receptor (CAR) signaling pathway - cell viability counter screen (AID 1224836). Note: nearly all actives have a fitted effect of over 45% in size. The method, boiled down:
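HepG2 cells stably carrying hCAR and a CYP2B6-2.2kb reporter; 15-concentration compounds plus PK11195 (final 0.75 uM), 23 hr at 37 C/5% CO2. Viability read by CellTiter-Fluor fluorescence.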
(In general: In qHTS, concentration-response curves come from the screen itself.)

Assay [2] is described as follows: qHTS assay to identify small molecule antagonists of the constitutive androstane receptor (CAR) signaling pathway - cell viability counter screen (AID 1224837). Note: nearly all actives have a fitted effect of over 45% in size. Note: potency is the fitted concentration of half-maximal effect. The method, boiled down:
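HepG2 cells stably carrying hCAR and CYP2B6-2.2kb reporter, stimulated with 50 nM CITCO and compounds at 15 concentrations for 23 h at 37 C. Viability measured by CellTiter-Fluor fluorescence.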

Assay [3] has as its target Nuclear receptor subfamily 1 group I member 3 (Homo sapiens) (UniProt Q14994). As to the kind of experiment: qHTS assay to identify small molecule antagonists of the constitutive androstane receptor (CAR) signaling pathway (AID 1224838). Note: nearly all actives have a fitted effect of over 40% in size. Note: potency is the fitted concentration of half-maximal effect. In a few lines:
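HepG2 cells stably carrying hCAR and a CYP2B6-2.2kb luciferase reporter, seeded 4 hrs before compound (15 concentrations). Stimulated with 50 nM CITCO for 24 hr at 37 C. ONE-Glo luminescence read after 30 min at room temperature.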

For assay [4] the target is unchanged. As to the kind of experiment: qHTS assay to identify small molecule agonists of the constitutive androstane receptor (CAR) signaling pathway (AID 1224839). Note: nearly all actives have a fitted effect of over 15% in size. Note: potency is the fitted concentration of half-maximal effect. The method, boiled down: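 HepG2 cells stably co-transfected with hCAR and a CYP2B6-2.2kb luciferase reporter; compounds at 15 concentrations with 0.75 uM PK11195 present. After 24 hr at 37 C, luciferase read by ONE-Glo luminescence.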

Assay [5] can be described thus: qHTS assay to identify small molecule antagonists of the estrogen related receptor signaling pathway with the pleiotropic PPARgamma coactivator (PGC) from Tox21 10K library - cell viability counter screen (AID 1224840; active = well fitted cell-killing curve with a large enough effect in the repeat runs, not every such curve was filed as active; note: nearly all actives have a fitted effect of over 40% in size). In a few lines:
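PGC/ERR cells (2,000/well) plated 6 h, then compound-treated for 17.5 h at 37 C. Viability measured by CellTiter-Fluor fluorescence after 30 min at 37 C, multiplexed with the pathway assay.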

The nature of assay [6]: qHTS assay to identify small molecule antagonists of the estrogen related receptor signaling pathway with the pleiotropic PPARgamma coactivator (PGC) from Tox21 10K library (AID 1224841; call rule not given here; note: actives are mostly falling curves and most rising ones were filed inactive; nearly all actives have a fitted effect of over 50% in size; note: potency is the fitted concentration of half-maximal effect). In a few lines: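 PGC/ERR cell line, 2,000 cells/well, pre-incubated 6 hours at 37 C, then exposed to compounds for 18 hours at 37 C; luciferase read with One-Glo luminescence after 30 min at room temperature.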

A short description of assay [7]: qHTS assay to identify small molecule agonists of the estrogen related receptor signaling pathway with the pleiotropic PPARgamma coactivator (PGC) from Tox21 10K library (AID 1224842). Note: nearly all actives have a fitted effect of over 15% in size. Note: potency is the fitted concentration of half-maximal effect. In a few lines:
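PGC/ERR reporter cells (NTP line) were seeded 2,000 per well, rested 6 h at 37 C/5% CO2, then pin-dosed with compounds in DMSO for 18 h at 37 C; luciferase read by One-Glo luminescence after 30 min at room temperature.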

Assay [8] in a line: qHTS assay to identify small molecule agonists of the hypoxia (HIF-1) signaling pathway - cell viability counter screen (AID 1224844; calls by dose curve; note: nearly all actives have a fitted effect of over 50% in size). In a few lines: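 HRE-bla ME-180 cells, 2,000/well in 0.5% dialyzed FBS medium, treated 17 h at 37C with compounds. Viability read in the same wells as the bla reporter, by CellTiter-Glo luminescence after 30 min at room temperature.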
Assay [9] can be described thus: qHTS assay to identify small molecule agonists of H2AX (AID 1224845; active = well fitted activation curve with a large enough effect in the signal ratio in the repeat runs, not every such curve was filed as active; the % refers to the signal ratio). The method, boiled down:
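Wild-type CHO-K1 cells plated overnight, then exposed 3 hr at 37C to compounds at 15 concentrations (0.76% DMSO). Lysed, then HTRF anti-pH2AX(S139)-cryptate/anti-H2AX-d2 detection after 24 hr at room temperature; emissions 665 and 620 nm.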

The nature of assay [10]: qHTS assay to identify small molecule agonists of H2AX - cell viability counter screen (AID 1224847; calls by dose curve; note: top concentration of the series differs between compounds; nearly all actives have a fitted effect of over 30% in size). In a few lines:
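CHO-K1 cells plated overnight at 37C, then exposed 3 h at 37C to compounds at 15 concentrations (0.76% DMSO final). Viability by CellTiter-Glo luminescence after 30 min at room temperature.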

A short description of assay [11]: qHTS assay to identify small molecule antagonists of the estrogen related receptor (ERR) signaling pathway from Tox21 library (AID 1224848). Note: nearly all actives have a fitted effect of over 50% in size. Note: potency is the fitted concentration of half-maximal effect. In a few lines:
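Cells: ERR line, 2,000/well; 6 h preincubation 37 C/5% CO2. Cpd in DMSO via pin tool; 18 h, 37 C. ONE-Glo, 30 min RT, luminescence.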

Assay [12] is described as follows: qHTS assay to identify small molecule agonists of the estrogen related receptor (ERR) signaling pathway from Tox21 library (AID 1224849; calls by dose curve; note: nearly all actives have a fitted effect of over 15% in size). As to conditions: ERR reporter cell line, ONE-Glo luciferase, 18 h; at 92.4 µM (top of the series) unless noted. The method, boiled down:
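ERR reporter cells (NTP line) pre-incubated 6 hours at 37 C, then exposed to compounds for 18 hours at 37 C. ONE-Glo luciferase luminescence was read after 30 minutes at room temperature.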

Assay [13] in a line: qHTS RealTime-Glo MT Cell Viability Assay in HepG2 cells - 24 hour (AID 1224867). Note: nearly all actives have a fitted effect of over 50% in size. In a few lines:
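Cells + NanoLuc/prosubstrate dispensed (600 cells/well) → 5 h at 37 C/5% CO2 → compounds in DMSO transferred → 40 h incubation at 37 C, luminescence read at 0, 8, 16, 24, 32, 40 h.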

The nature of assay [14]: qHTS RealTime-Glo MT Cell Viability Assay in HEK293 cells - 32 hour (AID 1224868). The method, boiled down: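 Tox21 10K qHTS, HEK293, 600 cells/well, RealTime-Glo reagent co-dispensed with cells; 5 h preincubation, compound by pintool, 37 C, luminescence at 0–40 h.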
The nature of assay [15]: qHTS RealTime-Glo MT Cell Viability Assay in HepG2 cells - 40 hour (AID 1224870). Note: nearly all actives have a fitted effect of over 50% in size. In a few lines:
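HepG2 cells mixed with RealTime-Glo MT reagents (NanoLuc plus cell-permeant prosubstrate) were seeded at 600 cells/well, incubated 5 h at 37 C/5% CO2, then pinned with compounds in DMSO; nonlytic luminescence tracked viability during 40 h treatment.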

Assay [16] in a line: A CellTox Green Cytotoxicity Assay to monitor cytotoxicity in HEK293 cells - 40 hour (AID 1224871). Note: nearly all actives have a fitted effect of over 45% in size. The method, boiled down:
(§1)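 HEK293 cells, 600/well, were preincubated 5 hours and then exposed to compounds at 37 C for up to 40 hours. A cell-impermeant cyanine dye staining dead-cell DNA was read by fluorescence at 0, 8, 16, 24, 32 and 40 h time points.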

Assay [17] addresses Thyrotropin receptor (Homo sapiens) (UniProt P16473). Put plainly: qHTS assay to identify small molecule agonists of the thyroid stimulating hormone receptor (TSHR) signaling pathway (AID 1224843; calls by dose curve; note: nearly all actives have a fitted effect of over 45% in size). In a few lines: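 TSHR-expressing HEK293 cells (800 per well) were exposed to compounds for 30 min at room temperature. cAMP was then detected by HTRF competition with cAMP-d2 and anti-cAMP cryptate, read after 1 h at room temperature. Fifteen concentrations, triplicate.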

The nature of assay [18]: qHTS assay to identify small molecule agonists of the hypoxia (HIF-1) signaling pathway (AID 1224846; active = well fitted activation curve with a large enough effect in the signal ratio in the repeat runs, not every such curve was filed as active; the % refers to the signal ratio). The method, boiled down:
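HRE-bla ME-180 beta-lactamase reporter cells in medium with 0.5% dialyzed FBS, pre-incubated 5 h then exposed to compounds 17 h at 37C, 5% CO2; reporter induction read with CCF4-AM FRET substrate.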

A short description of assay [19]: A CellTox Green Cytotoxicity Assay to monitor cytotoxicity in HEK293 cells - 0 hour (AID 1224869). Note: nearly all actives have a fitted effect of over 50% in size. In a few lines: as §1
Assay [20] addresses Luciferin 4-monooxygenase (Photinus pyralis) (UniProt P08659). Put plainly: qHTS assay to identify small molecule inhibitors of firefly luciferase (AID 1224835). Note: nearly all actives have a fitted effect of over 25% in size. In a few lines:
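Quantitative HTS format; KM concentrations of both substrates. Purified P. pyralis FLuc activity quantified from luminescence images.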
% is set by controls: 0 for no effect and ±100 for the full control effect.

Chain of Nuclear receptor subfamily 1 group I member 3 (Homo sapiens) (Q14994 whole entry, looked up): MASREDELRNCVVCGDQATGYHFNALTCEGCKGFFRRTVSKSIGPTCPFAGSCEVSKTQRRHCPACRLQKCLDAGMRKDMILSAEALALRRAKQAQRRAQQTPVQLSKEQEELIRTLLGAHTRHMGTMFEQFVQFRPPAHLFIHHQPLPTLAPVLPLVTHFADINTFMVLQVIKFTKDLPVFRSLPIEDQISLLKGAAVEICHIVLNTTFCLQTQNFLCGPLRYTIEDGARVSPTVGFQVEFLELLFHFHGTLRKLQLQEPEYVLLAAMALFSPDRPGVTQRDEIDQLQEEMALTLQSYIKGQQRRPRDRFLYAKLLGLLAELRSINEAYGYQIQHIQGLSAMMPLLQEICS
Chain of Thyrotropin receptor (Homo sapiens) (P16473 whole entry, looked up): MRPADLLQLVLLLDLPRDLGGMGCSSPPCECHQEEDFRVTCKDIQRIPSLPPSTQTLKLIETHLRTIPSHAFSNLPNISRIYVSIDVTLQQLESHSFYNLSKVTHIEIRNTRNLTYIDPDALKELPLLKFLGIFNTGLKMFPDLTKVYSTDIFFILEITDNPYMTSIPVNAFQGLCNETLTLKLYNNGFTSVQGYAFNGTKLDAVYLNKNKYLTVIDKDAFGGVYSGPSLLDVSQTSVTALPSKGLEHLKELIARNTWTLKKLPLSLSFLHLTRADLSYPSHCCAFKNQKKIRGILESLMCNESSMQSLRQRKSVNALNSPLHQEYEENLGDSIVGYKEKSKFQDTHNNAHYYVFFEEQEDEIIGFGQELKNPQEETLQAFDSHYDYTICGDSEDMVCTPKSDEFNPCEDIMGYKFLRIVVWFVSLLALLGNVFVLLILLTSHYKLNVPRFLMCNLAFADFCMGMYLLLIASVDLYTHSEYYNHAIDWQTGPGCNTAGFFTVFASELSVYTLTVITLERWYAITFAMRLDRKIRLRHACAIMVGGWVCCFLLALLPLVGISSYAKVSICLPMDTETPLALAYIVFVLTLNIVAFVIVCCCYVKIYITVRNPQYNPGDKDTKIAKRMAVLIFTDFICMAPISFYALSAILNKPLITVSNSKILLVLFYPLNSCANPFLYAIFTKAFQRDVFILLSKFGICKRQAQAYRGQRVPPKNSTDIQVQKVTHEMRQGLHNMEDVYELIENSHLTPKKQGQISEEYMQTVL
Chain of Luciferin 4-monooxygenase (Photinus pyralis) (P08659 whole entry, looked up): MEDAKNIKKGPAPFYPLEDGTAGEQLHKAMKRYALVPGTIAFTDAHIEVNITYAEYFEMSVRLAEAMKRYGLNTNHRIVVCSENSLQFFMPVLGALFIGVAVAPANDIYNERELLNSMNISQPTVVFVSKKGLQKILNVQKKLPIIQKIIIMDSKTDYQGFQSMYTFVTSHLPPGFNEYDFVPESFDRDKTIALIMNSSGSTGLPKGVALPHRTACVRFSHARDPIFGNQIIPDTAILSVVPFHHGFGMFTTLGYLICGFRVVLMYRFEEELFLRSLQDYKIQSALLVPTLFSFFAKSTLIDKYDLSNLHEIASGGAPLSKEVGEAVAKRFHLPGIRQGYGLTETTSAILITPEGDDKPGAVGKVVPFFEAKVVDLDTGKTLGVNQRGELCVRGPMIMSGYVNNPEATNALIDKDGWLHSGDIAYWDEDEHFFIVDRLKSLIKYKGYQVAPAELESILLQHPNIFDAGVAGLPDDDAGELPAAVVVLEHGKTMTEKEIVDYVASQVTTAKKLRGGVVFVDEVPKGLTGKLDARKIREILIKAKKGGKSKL

For the molecule `CC1=C(CC(=O)O)c2cc(F)ccc2/C1=C\c1ccc(S(C)(=O)=O)cc1`, the Potency result in assay [1], in assay [2], in assay [3], in [4], in [5] and in assay [6] was “inactive” each time. For the same molecule, the Potency result in assay [7], in [8], in assay [9], in assay [10], in [11] and in assay [13] was “inactive” each time. The Potency entry in assay [14], in [15] and in assay [16] was “inactive” throughout. Besides, in [12], the activity change, positive = activation was 5.91% [at 42.5 µM].

On to `Cc1cccc(C)c1NC(=O)CN1CCCCCC1`, for which the Potency result in assay [1], in [2], in assay [3], in assay [4], in assay [5] and in assay [6] was “inactive” throughout. Moreover, the Potency result in assay [7], in assay [17], in [8], in assay [9], in assay [10] and in assay [11] was “inactive” each time. The Potency entry in assay [13], in assay [14], in assay [19] and in [16] was “inactive” throughout. In assay [18], the result was inactive. For the same molecule, in [12], the activity change, positive = activation is 0.669% [at 42.5 µM].

On to `CCN[C@H]1CN(CCCOC)S(=O)(=O)c2sc(S(N)(=O)=O)cc21`, for which the Potency entry in assay [1], in assay [2], in [3], in assay [4], in assay [5] and in assay [17] was “inactive” each time. For the same molecule, the Potency entry in [8], in assay [13], in assay [14], in assay [19] and in assay [16] was “inactive” throughout.

Take `Cc1nc(-c2ccccn2)ncc1C(=O)Nn1cc(C)c2cc(F)ccc21`: the Potency result in [20], in [4], in assay [7], in assay [17], in assay [13] and in [15] was “inactive” in each case. In addition, the Potency entry in [16] was “inactive”. The Potency was 24.3 µM (active) in assay [2], 13.7 µM (active) in assay [3], 38.6 µM (active) in assay [6] and 54.5 µM (active) in [11]. Moreover, the activity change, positive = activation in [12] is -53.1%.

In the case of `Cc1ncc(CO)c(CN)c1O`, the Potency entry in assay [1], in [2], in assay [3], in assay [4], in assay [5] and in assay [6] was “inactive” in each case. The Potency result in assay [7], in assay [17], in assay [8], in assay [9], in assay [10] and in assay [11] was “inactive” each time. The Potency result in assay [13], in assay [14], in [19], in [15] and in [16] was “inactive” in each case. Further, the call in assay [18] was inactive. Also, the activity change, positive = activation in [12] was 4.27% [at 42.5 µM].

As for `OCCN(CCO)CCN(CCO)CCO`, the Potency entry in assay [1], in [2], in assay [3], in [4], in assay [5] and in assay [6] was “inactive” in each case. For the same molecule, the Potency result in assay [7], in assay [17], in assay [8], in assay [9], in [10] and in [11] was “inactive” in each case. For the same molecule, the Potency entry in [13], in [14], in [15] and in assay [16] was “inactive” throughout. Also, the outcome in [18] was inactive. Also, in assay [12], the activity change, positive = activation is -1.05%.

On to `Cc1ccc(C)c(N)c1`, for which the Potency result in [1], in assay [2], in assay [3], in [4], in [5] and in [6] was “inactive” throughout. For the same molecule, the Potency entry in assay [7], in [17], in [8], in [9], in assay [10] and in [11] was “inactive” throughout. Moreover, the Potency entry in [13], in assay [14], in assay [19], in [15] and in assay [16] was “inactive” each time. Also, the result in assay [18] was inactive. The activity change, positive = activation in assay [12] is 2.8%.

For `CCCCc1ccc2nc(NC(=O)OC)[nH]c2c1`, the Potency result in [1], in assay [2], in assay [3], in assay [5], in assay [6] and in assay [9] was “inactive” throughout. Further, the Potency entry in assay [10], in [11], in [13], in [19], in assay [15] and in assay [16] was “inactive” each time. Further, the Potency in [4] was 5.96 µM (active); in assay [7], 3.76 µM (active). In addition, in assay [18], the molecule was classed as inactive. The activity change, positive = activation in [12] is 17.3% [at 42.5 µM] (active).
